Pf growth 48h: Primary qHTS for delayed death inhibitors of the malarial parasite plastid, 48 hour incubation; 310,000 tested, 5.9% active; AID 504832, 2011; P. falciparum luciferase growth in erythrocytes, 48 h; Potency, µM (top dose mostly 28.7 µM), inactives show at the top dose activity change, negative = inhibition, hits mostly inhibitors; further: potency means the concentration at half of the fitted maximal effect; on the % scale 0 is the no-effect control and ±100 the full control effect
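Erythrocytes infected with P. falciparum carrying an integrated firefly luciferase reporter (2% hematocrit, 0.1% parasitemia final) were exposed to compounds in RPMI 1640 with 0.5% Albumax at 37 C, 5% CO2. Growth inhibition was scored as reduced luminescence.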
Shiga toxin inh: A qHTS for Small Molecule Inhibitors of Shiga Toxin. Vero cells, Shiga toxin protein synthesis inhibition reporter. 290,000 tested, 9.2% active. inhibition, % at 38.7 µM; in the data active means inhibition mostly above about 28%, no sharp cut-off; inactive means mostly below about 43%; further: 0% is about no effect
Pf growth 96h: Primary qHTS for delayed death inhibitors of the malarial parasite plastid, 96 hour incubation; P. falciparum luciferase reporter growth, 96 h; Potency, µM (top dose mostly 28.7 µM), inactives show at the highest dose activity change, negative = inhibition, actives largely listed as inhibitors; 320,000 tested, 6.9% active; AID 504834, 2011; further: potency means the concentration at half of the fitted maximal effect; on the % scale 0 is the no-effect control and ±100 the full control effect
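P. falciparum expressing integrated firefly luciferase, in erythrocytes at 2% hematocrit, 0.05% parasitemia, incubated with compounds 96 h at 37 C, 5% CO2. Growth inhibition read as loss of luminescence; two-generation exposure targets delayed-death apicoplast inhibitors.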
CHX counter: Cycloheximide Counterscreen for Small Molecule Inhibitors of Shiga Toxin; 300,000 tested, 12% active; max response, %; cell reporter, cycloheximide protein synthesis inhibition counterscreen; in the data active means max response mostly above about 13%, no sharp cut-off; inactive means mostly below about 14%; further: read at 38.3 µM for the half of the compounds with a filed dose; 0% is about no effect
NS1 inh: qHTS Assay for Inhibitors of Influenza NS1 Protein Function; AID 2326, 2010; 270,000 tested, 0.4% active; Potency, µM (top dose mostly 46.1 µM), for the others: top-dose activity, positive = more growth; calls by dose curve; further: potency means the concentration at half of the fitted maximal effect; actives are rising curves; nearly all actives have a fitted effect of over 50% in size
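A cell-based growth assay was used: compounds that relieve NS1-induced slow growth of budding yeast raise OD600. Assay medium was yeast nitrogen base with ammonium sulphate and -URA supplement, pH 6.0, with 2% galactose.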
* marks the source's active call; other numbers are inactive results; i = inactive; ? = inconclusive; / = no result shown; + = active, no number; ! = not confirmed by another sample; [ ] = dose if it differs, or a comment. Rows were chosen to be rich in hits. Some 21% of all compounds tested hit in one or more screens of this group. Unless noted, the call rests on the fitted dose curve; in most records, active means well fitted inhibition curve with a large enough effect; inconclusive means small, poorly fitted or top-dose-only effect, or another doubt; inactive means no such curve, though single readings can be large or run the other way.

SMILES	Pf growth 48h	Shiga toxin inh	Pf growth 96h	CHX counter	NS1 inh
O=c1c(-c2nc3ccccc3o2)c2oc3ccccc3n2c2ccccc12	?	1	5%	4	-39%
O=C(c1c(F)cccc1F)N(Cc1cccs1)C1CCCC1	-12%	33	31%	-3	-5%
COc1cccc(CNC(=O)c2cc(C3CC3)nc3c2cnn3C(C)C)c1	4.7µM*	/	3.3µM*	/	/
Cc1ccc(NC(=O)CN2C(=O)CNC2=O)cc1	3%	12	12%	2	1%
O=C(c1ccco1)N1CCN(Cc2nnnn2CC2CCCO2)CC1 (centres undefined)	14%	-16	-18%	-4	1%
O=C(N[C@@H](Cc1c[nH]c2ccccc12)C(=O)O)C1CCN(S(=O)(=O)c2ccc(Cl)cc2)CC1	26%	3	36%	-3	19%
COC(=O)NC1CSCC1OC(=O)CCN1C(=O)c2ccccc2C1=O (centres undefined)	-4%	18	/	-6	-1%
CC1=C(C(=O)Nc2ccccc2)C(c2ccc(C)o2)n2c(s/c(=C\c3ccco3)c2=O)=N1 (centres undefined)	13µM*	35	?	7	25%
CCCCc1cc(=O)oc2cc(OS(C)(=O)=O)ccc12	24%	-33	58%	20*	-20%
C/C(=N\NC(=O)c1nonc1N)c1cccs1	32%	+	13%	23*	1%
COc1ccc(N/C=C\C(=O)c2ccc(Br)cc2)cc1OC	71%	27	1.9µM*	28*	-12%
O=S(=O)(c1ccc(-c2ccon2)s1)N1CCN(c2ccncc2)CC1	1.3µM*	-18	5%	0	?
O=C1OC(COc2ccc(Br)cc2)CN1c1ccccc1 (centres undefined)	21%	-13	-2%	-1	4%
CCOC(=O)C1(Cc2ccccc2)CCCN(C2CCCC2)C1 (centres undefined)	13%	-6	10%	-2	0%
COc1cc([N+](=O)[O-])cc2cc(C(=O)N3CCCC3)c(=O)oc12	-20%	-10	?	-3	-2%
COc1ccc(S(=O)(=O)N2CCOCC2)cc1NC(=O)COC(=O)C1CC1C (centres undefined)	?	/	27%	/	/
COCCN1C(=O)N(c2cccc(C)c2)C(=O)C1CC(=O)Nc1ccc(OC)cc1 (centres undefined)	?	-4	10%	-2	-1%
O=C(NCC(c1ccco1)N1CCCC1)c1ccc(Cl)cc1 (centres undefined)	/	3	0.93µM*	1	-8%
CN(CC(=O)Nc1ccc(Cl)cc1)C(=O)CCc1c[nH]c2ccccc12	19%	-5	16%	-3	0%
Cc1ccc(S(=O)(=O)/C(C#N)=C/c2ccccc2OCc2ccccc2)cc1	2%	-6	?	8	6%
Nc1nc(N)c(N=O)c(OCC2CCCCC2)n1	?	41*!	?	21*	-9%
COC(=O)c1c(-c2ccc(F)cc2)csc1NC(=O)c1ccco1	-6%	94*	?	61*	1%
O=C(CCCSc1nnc(Nc2ccccc2F)s1)N1CCOCC1	?	59*	?	39*	/
CC(=O)c1ccc(NC(=O)c2cc(CC(C)C)nc3ccccc23)cc1	?	82*	?	48*	-23%
O=C(c1cccc([N+](=O)[O-])c1)N1CCN(c2n[nH]c(=O)[nH]c2=O)CC1	9%	2	21%	-4	-61%
SMILES	Pf growth 48h	Shiga toxin inh	Pf growth 96h	CHX counter	NS1 inh
CC(CN1CCOCC1)OC(=O)c1ccccc1Cl (centres undefined)	8%	9	?	10*	15%
O=C(c1cc(C(=O)NCc2ccccc2)c(=O)n(Cc2ccccc2)c1)c1cc(Br)ccc1O	1.5µM*	-1	0.41µM*	-1	?
CCc1ccccc1NC(=O)CC1SCCNC1=O (centres undefined)	18%	-13	110%	3	/
CCc1ccc(N(CC(=O)N2CCCCCC2)S(C)(=O)=O)cc1	-10%	-5	?	2	1%
O=C(CC1C(=O)N(c2ccccc2)C(=O)N1Cc1ccco1)Nc1ccccc1 (centres undefined)	13%	30	15µM*	-3	-1%
CCOc1ccccc1NC(=O)CSc1cn[nH]n1	6%	/	?	/	/
CS(=O)(=O)N(CCC#N)Cc1ccco1	12%	28	-14%	-6	/
CN(CC1CCOCC1)C(=O)c1ccc2nc(Cc3cccc(Cl)c3)oc2c1	-15%	9	?	8	-11%
NC(=O)c1cc(-c2ccccc2)nc(N2CCOCC2)n1	?	-9	3%	-3	1%
OC(COc1ccc2cc(Br)ccc2c1)CN1CCCC1 (centres undefined)	?	77*	31%	46*	-1%
COc1cc(NC(=O)C(C)N2CCN(C(=O)C3CC3)CC2)cc(OC)c1 (centres undefined)	-4%	/	?	/	/
COC(=O)C1CCN(C(=O)COc2ccc(N(C)S(=O)(=O)c3ccc(C)cc3)cc2)CC1	13µM*	/	?	/	/
Oc1cccc(/C=N/NC(=S)Nc2cccnc2)c1O	0.083µM*	45*	?	30*	?
COc1ccc(C(=O)/C=C/Nc2cccc(O)c2)cc1	166%	-12	/	-1	-106%
CCOC(=O)C1=C(COC(=O)/C=C/c2ccccc2F)NC(=O)NC1C (centres undefined)	-20%	/	26%	/	/
O=S(=O)(Nc1cccc(S(=O)(=O)N2CCOCC2)c1)c1cccs1	23%	-3	?	-3	4%
COc1cc2[nH]c(C(=O)NCc3ccccc3)cc2c(OC)c1OC	?	8	?	-2	-5%
C/C(=N\Nc1ccc(S(=O)(=O)Nc2ccccc2)cc1[N+](=O)[O-])c1ccncc1	10µM*	-4	?	-3	3%
O=C(NCCCc1ccccc1)c1cccs1	27%	55*	39%	34*	-13%
COCCCNC(=S)N/N=C/c1cccc(OC)c1O	0.41µM*	49*	?	42*	1%
O=C(Nc1ccc2c(c1)OCCO2)N1CCN(Cc2ccccc2)CC1	476%	61*	376%	38*	/
Cc1cc(S(=O)(=O)NCC(C)C)ccc1OCC(=O)NCc1ccco1	-9%	6	1%	-5	-2%
COc1ccc(-c2nnc(SC(C)C(=O)Nc3c(C)n(C)n(-c4ccccc4)c3=O)o2)cc1 (centres undefined)	15%	-2	44%	-5	2%
O=C(N/N=C/c1sc(=O)n(-c2ccccc2)c1Cl)c1ccccc1	?	76*	2.3µM*	28*	15%
O=C(Nc1cc(=O)[nH]c2nc(-c3ccc(Cl)cc3)nn12)c1ccccc1	0.59µM*	-10	0.33µM*	-2	-2%
COc1cc(OC)cc(C(=O)N2CC(=O)Nc3ccccc32)c1	-24%	-15	?	-1	13%
COc1ccccc1C(=O)NCCC(=O)Nc1nc2ccccc2[nH]1	3%	/	16%	/	/
CN(C)NC(=O)c1ccsc1NC(=O)c1ccc(S(=O)(=O)N(C)C)cc1	-28%	43	?	-1	2%
COc1ccccc1-n1ccnc1SCC(=O)NCc1ccco1	?	-7	10µM*	0	/
Cc1ccc(NC(=O)c2ccc(OC(=O)c3cc4ccccc4o3)cc2)cc1	204%	81*	/	40*	1%

Screens as filed in PubChem BioAssay.
